# PABP1 MLLE inh – inhibitors of PABP1 MLLE–PAM2 peptide binding, primary screen, biochemical, fluorescence polarization, FITC-PAM2, GST-MLLE. Polyadenylate-binding protein 1 (Homo sapiens), P11940. inhibition, % at 20 µM. 0.36% of 360,000 active; in the data active = inhibition above about 35%, passing the limit was not always enough;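 note: plate controls were DMSO wells with GST-MLLE for no effect and wells lacking GST-MLLE protein for full effect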
# Efa HMGR inh – inhibitors of E. faecalis class II HMGR, primary screen, biochemical, Enterococcus faecalis. AID 1066, 2008. purified E. faecalis HMGR, NADPH absorbance 340 nm kinetic. inhibition, % at 10 µM. HMG-CoA reductase (Enterococcus faecalis, mvaE). 0.41% of 190,000 active;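 active = inhibition above a set limit, the median over all tested compounds plus 3 SD, cut at about 9.5% in these data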;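 note: enzyme runs in reverse so mevalonate oxidation gives rising NADPH absorbance; 0% = complete reaction with DMSO and 100% = background rate lacking mevalonate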
# eIF4H inh – human eIF4H binding inhibitors, primary screen, translation initiation inhibitor project, biochemical, uHTS, fluorescence polarization. Eukaryotic translation initiation factor 4H (Homo sapiens), Q15056. eIF4H fluorescence polarization binding assay. inhibition, % at 35 µM. 0.94% of 290,000 active;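 note: calls also rest on retests at 20 µM and on dose response follow-up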
# PABP FP inh – PABP poly(A) RNA binding inhibitors, primary screen, biochemical, fluorescence polarization, uHTS; Polyadenylate-binding protein 1 (Homo sapiens), P11940; 1% of 290,000 active; calls only at 35 µM; AID 2014, 2009;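 note: calls also rest on retests at 20 µM and on dose response follow-up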
# PHOSPHO1 block – PubChem AID 1565 | inhibition, % at 13.3 µM | recombinant PHOSPHO1, absorbance phosphatase assay | 1.1% of 290,000 active; in the data active = inhibition above about 60%
# Target sequence (Q8TCT1 whole entry, looked up): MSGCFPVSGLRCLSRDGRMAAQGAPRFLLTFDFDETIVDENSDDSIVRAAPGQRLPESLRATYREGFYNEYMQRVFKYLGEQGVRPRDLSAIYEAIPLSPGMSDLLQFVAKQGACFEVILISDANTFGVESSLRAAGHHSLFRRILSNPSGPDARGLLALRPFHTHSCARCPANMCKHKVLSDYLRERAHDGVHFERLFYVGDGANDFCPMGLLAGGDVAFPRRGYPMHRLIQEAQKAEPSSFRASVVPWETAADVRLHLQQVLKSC
# * hit, by the source's call; i = inactive; x = not tested or not shown; + = active, no number. Compounds with a hit are over-represented: about 2.4% of the library has one in this group of screens. Unless noted, the rule behind the calls is not given here.
SMILES,PABP1 MLLE inh,Efa HMGR inh,eIF4H inh,PABP FP inh,PHOSPHO1 block
Cc1ccc(C(=O)Cn2cnc3ccccc3c2=O)cc1,3.3,10.1*,-5.4,i,30.2
Cc1cccc(C(=O)Nc2cccc(C(=O)N3CCOCC3)c2)c1,13.1,-0.5,5.1,i,-9.0
Nc1c(Br)cc2c([nH]c(=O)c3ccccc32)c1Br,-11.9,x,x,x,x
CN(CC(=O)Nc1cccc(F)c1)C(=O)c1ccc2c(c1)NC(=O)CS2,3.1,x,x,x,x
CCOC(=O)c1ccccc1N1C(=O)CSC1=S,40.7*,-1.0,-1.2,i,-58.7
Nc1ccc(-c2nc3ccc(N)cc3o2)cc1,6.5,-0.3,2.0,i,8.6
O=C(NN1CCCCC1)c1ccc(COc2ccc(Cl)cc2)cc1,-2.3,-1.1,-10.4,i,22.8
COc1ccccc1NC(=O)C1=C(C)NC(=O)NC1c1cccc(OC)c1OC (stereo not given),6.1,-3.1,-7.7,i,4.7
Cc1cc(C)n(-c2ccc(Cl)c(C(=O)Nc3ccc(-c4nnc5n4CCCCC5)cc3)n2)n1,-62.1,-1.4,-4.8,i,62.5*
CC(C)Cc1cc(C(=O)Nc2ccc(F)cc2F)no1,-12.0,-7.7,0.9,i,10.1
COc1ccc(NC(=O)CSc2nc(O)c(Cc3ccccc3)c(=O)[nH]2)cc1,39.6*,-0.5,1.5,i,16.3
Cc1ccc(S(=O)(=O)N2CCC(C(N)=O)CC2)c(C)c1C,7.9,-1.5,4.9,i,-31.3
Cc1ccc(C(=O)N/C(=C\c2ccc(-c3ccccc3[N+](=O)[O-])o2)C(=O)NCCCN2CCOCC2)cc1,23.5,x,97.9*,+,-14.3
Fc1ccc(-n2c(-c3ccco3)nc3nc4ccccc4nc32)cc1,-32.1,-2.6,86.1*,+,14.1
CCCOC(=O)c1c(-c2ccc(C)cc2C)csc1NC(=O)C1C2CCC(O2)C1C(=O)O (stereo not given),35.9,-3.9,-13.0,i,-5.0
O=[N+]([O-])c1cccc(C(=S)N2CCN(c3ccc(F)cc3)CC2)c1,76.3*,0.2,3.4,i,5.8
COc1ccc(C(=O)NC2(C(F)(F)F)N=C3SCCN3C2=O)cc1 (stereo not given),40.3*,-5.5,-1.9,i,11.4
COc1ccc(-n2nc([N+](=O)[O-])c(=NCCCN3CCCC3=O)n2O)cc1,-3.8,-5.0,0.1,i,61.2*
OC(CN1CCCC1)Cn1ccc2ccccc21 (stereo not given),3.4,x,19.7,i,x
COc1ccccc1-c1nc(SCC(=O)Nc2cc(C)on2)c2c(=O)n(C)c(=O)n(C)c2n1,0.5,x,15.9,i,65.4*
O=C(Cn1ncc(Cl)c(Cl)c1=O)Nc1ccc2c(c1)OCO2,-14.2,x,x,x,x
Cc1ccc2nc(Cl)c(C3CC(c4ccco4)=NN3C(=O)CCCC(=O)O)cc2c1 (stereo not given),-2.0,x,16.6,i,26.8
CCCCC(=O)Nc1ccc(NC(=O)CC)cc1OC,-2.4,-1.3,10.8,i,-10.7
COc1ccccc1C(=O)NC(CCSC)C(=O)NC1CC1 (stereo not given),4.5,x,x,x,x
CCOC(=O)c1ccccc1NC(=O)COC(=O)Cc1ccccc1F,-3.6,x,x,x,x
SMILES,PABP1 MLLE inh,Efa HMGR inh,eIF4H inh,PABP FP inh,PHOSPHO1 block
Cc1ccn2c(=O)nc(SCC(=O)Nc3ccc4c(c3)OCCO4)nc2c1,11.8,x,x,x,x
CCCC(=O)Nc1nc(C)c(-c2csc(Nc3cc(OC)ccc3OC)n2)s1,5.7,-2.5,9.8,i,88.9*
Cc1cc2cc(CNC(=S)Nc3ccc(OC(F)F)cc3)ccc2n1C,39.3*,-6.8,74.8*,+,-1.2
CN(C)/N=C/C=C1\CC/C(=C\c2ccc(Br)cc2)C1=O,-54.6,-6.0,66.6*,+,-16.2
Cc1ccc(NC(=O)Nc2sc(=S)n(C)c2C)cc1,-55.3,-4.6,3.3,i,16.8
COc1cc(NC(=O)Cn2nc(-c3ccc(F)cc3)ccc2=O)ccc1-n1cnnn1,0.2,-0.4,101.7*,i,-5.9
CN(C)S(=O)(=O)c1cccc(NC(=O)Cn2cc(C(F)(F)F)cc(Cl)c2=O)c1,0.9,16.4*,-3.5,i,24.9
Cc1[nH]n(-c2ccccc2)c(=O)c1/C=N/Nc1nncc(-c2ccccc2)n1,-15.5,5.5,12.0,i,66.7*
Cc1c(C)n(CCC(=O)O)c2ccccc12,-8.1,1.8,3.7,i,30.4
CCOc1[nH]c(/N=C/c2ccco2)c(C#N)c1C#N,18.8,-7.6,99.7*,+,9.6
COCCNC(=S)N1CCC2CC1c1c(Cl)cccc12 (stereo not given),-106.9,x,x,x,x
CCC(=O)Nc1ccc(SC#N)cc1C,59.0*,-0.1,-6.0,i,35.2
Cn1ccnc1SCC(=O)NC1CC1,2.1,-3.2,-1.1,i,30.1
C=CCOC(=O)c1cc(-c2ccc(/C=C3\C(=O)NC(=O)C(C#N)=C3C)o2)ccc1Cl,-12.6,0.2,70.8*,+,17.4
COc1cccc2c1cc1c(=O)n(CC(=O)NCCCN3CCCCC3)nc(C)n12,4.4,x,-13.3,i,42.2
CC(=O)c1ccc(NC(=O)c2ccc3nc(-c4ccco4)c(-c4ccco4)nc3c2)cc1,8.1,0.9,103.4*,+,97.9*
CCc1cc(SC#N)cc(C)c1NC(=O)CCl,39.7*,-2.2,-3.8,i,-2.2
NC(=O)CC(NC(=O)Cc1cccc2ccccc12)c1ccc(NCCOc2ccccc2)c([N+](=O)[O-])c1 (stereo not given),-17.8,x,-7.3,i,20.4
COc1ccc(O)c(C(=O)c2cc(C#N)c(=O)n(CC3CCCO3)c2)c1 (stereo not given),-45.5,-1.2,8.6,i,64.4*
Cc1ccc(S(=O)(=O)N2CCCCC2C(=O)N2CCN(C)CC2)cc1 (stereo not given),36.4,-8.5,5.9,i,61.5*
O=c1cc2c(=O)oc3cc(O)c(O)oc3c2c(O)c1O,29.9,x,92.0*,+,-23.4
CC(=O)Nc1ccc(S(=O)(=O)NNC(=S)NCc2ccco2)cc1,-21.2,x,-3.0,i,36.6
CC1Cc2ccccc2N1C(=O)C(C)n1cc(C(F)(F)F)cc(Cl)c1=O (stereo not given),4.3,x,x,x,x
O=C(NC1CCCCC1)NC1CCN(C(=S)NCc2ccco2)CC1,-103.2,-6.8,-7.5,i,81.6*
O=C(Nc1ccc(Oc2ccccc2)cc1)c1csc([C@H]2C[C@H](O)[C@@H](CO)O2)n1,0.0,x,x,x,x
Cc1ccc(C(=O)N2c3ccccc3Sc3ccccc32)cc1,20.8,x,x,x,x

# Screens as filed in PubChem BioAssay.
